Records with an inconclusive call do not appear. Calls of active or inactive are those of the source. How the source made its calls: active means hit-call score of the fitted dose curve at least 0.9, where 1 is the maximum; inconclusive means response in the unintended direction; inactive means score below 0.9.

This assay is described as follows: ATG_M_32_TRANS: Attagene TRANS-FACTORIAL HepG2 Assay for M32 Transcription Factor (Internal Marker) (AID 2282984). Conditions: HepG2 Attagene TRANS M32 internal marker reporter. As for the experimental part:
ATG_TRANS is a cell-based, multiplexed-readout assay that uses HepG2, a human liver cell line, with measurements taken at 24 hours after chemical dosing in a 24-well plate.ATG_M_32_TRANS is one of 30 assay component(s) measured or calculated from the ATG_TRANS assay. It is designed to make measurements of mRNA induction, a form of inducible reporter, as detected with fluorescence intensity signals by Reverse transcription polymerase chain reaction (RT-PCR) and Capillary electrophoresis technology.Data from the assay component ATG_M_32_TRANS was analyzed into 1 assay endpoint. This assay endpoint, ATG_M_32_TRANS, was analyzed in the positive analysis fitting direction relative to DMSO as the negative control and baseline of activity. Using a type of inducible reporter, measures of mRNA for gain-of-signal activity can be used to understand the background control at the transcription factor-level as they relate to the gene . Furthermore, this assay endpoint can be referred to as a secondary readout, because this assay has produced multiple assay endpoints where this one serves a background control function. To generalize the intended target to other relatable targets, this assay endpoint is annotated to the background measurement intended target family, where the subfamily is internal marker.
Human liver HepG2 cells are transiently transfected with multiple reporter transcription units (MRTUs) in 6-well plates using FuGene 6 reagent (Roche; 3 ml FuGene/1 mg DNA). The MRTU constructs are regulated by a cis-regulating element (promoter). […] A major difference between the CIS and TRANS system is that in CIS activities of endogenous TFs are measured, whereas the TRANS assay evaluates changes in activities of exogenous, chimeric NR-Gal4 proteins. […] At the end of 24 hour incubation, total RNA was isolated using TriZol reagent (Invitrogen). The isolated RNA is then reverse-transcribed using oligo(dT) primer and Mo-MLV reverse transcriptase (Invitrogen) with DNAse I (Ambion) treatment for 30 min. The one-tenth of the produced cDNA was amplified by PCR using Taq DNA polymerase (Invitrogen) and two reporter sequence-specific primers. The PCR products were fluorescently labeled by primer extension with 6-arboxyfluorescein (6-FAM) 5'-labeled reporter sequence-specific primer (2 min at 95 C, 20 s at 68 C and 10 min at 72 C) and these products were digested with 5U of HpaI (New England Biolabs) for 2h at 37 C. The fragments were purified using Qiaquick PCR columns (Qiagen), analyzed on an ABI 3130xL genetic analyzer (Applied Biosystems) with peak positions identified by using a set of X-rhodamine (ROX)-labeled MapMarker1000 molecular weight standards (BioVentures). The raw capillary electrophoresis data was processed using Attagraph software (Attagene).
Take `N#CN=C1SCCN1Cc1ccc(Cl)nc1`: the call was inactive.

As for `Clc1cccc(C(Cl)(Cl)Cl)n1`, the outcome was inactive.

On to `O=P(O)(O)CCCl`, for which the result was inactive.

For the compound `Nc1cnn(-c2ccccc2)c(=O)c1Cl`, the call was inactive.

In the case of `CCOc1cc(C(C)(C)C)ccc1C1COC(c2c(F)cccc2F)=N1` (stereo not given), the result was inactive.

Consider `CNC(=O)N(C)c1nnc(C(C)(C)C)s1`, for which the call was inactive.

In the case of `CO/N=C(/C1=NOCCO1)c1ccccc1Oc1ncnc(Oc2ccccc2Cl)c1F`, the compound was called inactive.

Turning to `COCc1cnc(C2=NC(C)(C(C)C)C(=O)N2)c(C(=O)O)c1` (stereo not given), the compound was called inactive.

Turning to `COP(=S)(OC)Oc1ccc([N+](=O)[O-])c(C)c1`, the outcome was inactive.

In the case of `CSC(=O)c1c(C(F)F)nc(C(F)(F)F)c(C(=O)SC)c1CC(C)C`, the result was inactive.

On to `N#Cc1c(Cl)cccc1Cl`, for which the result was inactive.

With `COP(=S)(OC)SCn1nnc2ccccc2c1=O`, the compound was called inactive.

In the case of `CC(C)NC(=O)N1CC(=O)N(c2cc(Cl)cc(Cl)c2)C1=O`, the compound was classed as inactive.

As to `COc1cc(Cl)c(OC)cc1Cl`, the outcome was inactive.

For `CC(C)N1C(=O)c2ccccc2NS1(=O)=O`, the outcome was inactive.

Take `CC1(C)C(C(=O)OC(C#N)c2cccc(Oc3ccccc3)c2)C1(C)C` (stereo not given): the outcome was inactive.

On to `O=C(Nc1ccccc1-c1ccc(Cl)cc1)c1cccnc1Cl`, for which the call was inactive.

Turning to `COc1cc(OC)nc(NC(=O)NS(=O)(=O)c2ncccc2OCC(F)(F)F)n1`, the outcome was inactive.

Consider `Cn1c(-c2ccccc2)cc(-c2ccccc2)[n+]1C`, for which the result was inactive.

On to `CN/C(=N\[N+](=O)[O-])NCc1cnc(Cl)s1`, for which the outcome was inactive.

For `CC(C)(C)C(=O)C(Oc1ccc(Cl)cc1)n1cncn1` (stereo not given), the compound was called inactive.

Regarding `CCOc1nc(F)cc2nc(S(=O)(=O)Nc3c(Cl)cccc3Cl)nn12`, the compound was classed as inactive.

Consider `CCCCC(C#N)(Cn1cncn1)c1ccc(Cl)cc1` (stereo not given), for which the outcome was inactive.

`CN=C=S`: the call was inactive.

On to `CC1(C)C(C=C(Cl)Cl)C1C(=O)OC(C#N)c1cccc(Oc2ccccc2)c1` (stereo not given), for which the compound was classed as inactive.

In the case of `CCSC(=O)N1CCCCCC1`, the compound was called inactive.

For the compound `CCCN(CC)CC1COC2(CCC(C(C)(C)C)CC2)O1` (stereo not given), the compound was classed as inactive.

For the compound `CCN(CC)c1nc(C)cc(OP(=S)(OC)OC)n1`, the outcome was inactive.

For `CC(C)N1C(=O)N(c2ccccc2)CSC1=NC(C)(C)C`, the result was inactive.

Consider `CC(C)Oc1cccc(NC(=O)c2ccccc2C(F)(F)F)c1`, for which the outcome was inactive.

Consider `COC(=O)c1c(C(F)F)nc(C(F)(F)F)c(C2=NCCS2)c1CC(C)C`, for which the call was inactive.

As to `N#Cc1c[nH]cc1-c1cccc2c1OC(F)(F)O2`, the compound was classed as inactive.

Turning to `Cc1cc(C)nc(Nc2ccccc2)n1`, the call was inactive.

In the case of `CCCCOCN(C(=O)CCl)c1c(CC)cccc1CC`, the result was inactive.

For the compound `COCC(=O)N(c1c(C)cccc1C)C(C)C(=O)OC` (stereo not given), the compound was classed as inactive.

Consider `CS(=O)(=O)c1ccc(C(=O)C2C(=O)CCCC2=O)c([N+](=O)[O-])c1`, for which the call was inactive.

On to `COCC(C)N(C(=O)CCl)c1c(C)csc1C` (stereo not given), for which the call was inactive.

On to `CCCC(=NOCC)C1=C(O)CC(CC(C)SCC)CC1=O` (stereo not given), for which the result was inactive.

For the compound `COC(=O)N(C(=O)N1CO[C@@]2(C(=O)OC)Cc3cc(Cl)ccc3C2=N1)c1ccc(OC(F)(F)F)cc1`, the result was inactive.

Turning to `CC1(C)CCC(=Cc2ccc(Cl)cc2)C1(O)Cn1cncn1` (stereo not given), the outcome was inactive.
